Laboratory results taken from PubChem BioAssay (NCATS).
Where “and” joins values, the source holds several entries; their conditions need not be identical. Identical values can stand only once. Unmarked numbers belong to inactive results. Results filed as inconclusive are left out. Entries that show only a call come without a potency. Calls of active or inactive are those of the source. Unless noted, the call rests on the fitted dose curve; in most records, active means well fitted curve in the direction sought with a large enough effect; inconclusive means small, poorly fitted or top-dose-only effect, or another doubt; inactive means no such curve, though single readings can be large; an effect the other way counts as inactive or inconclusive.

How the values were obtained:
[1] = AP1 Signaling Pathway (AID 357; active means well fitted curve in either direction with a large enough effect, not every such curve was filed as active); settings: ME-180 AP-1-bla reporter, EGF-induced, beta-lactamase ratio, 5 h; at 7.69 µM (top of the series) unless noted
How it was run: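 In this screen, ME-180 cells in Opti-MEM with 0.5% dialyzed FBS received EC50 EGF and compound titrations for 5 h. AP-1 reporter beta-lactamase was detected via CCF4 ratio, giving AC50 for positive and negative modulators.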

[2] = target: Cytochrome P450 1A2 (Homo sapiens) (UniProt P05177); assay: p450-cyp1a2 (AID 410; calls by dose curve; further: potency means the concentration at half of the fitted maximal effect)
Sequence of Cytochrome P450 1A2 (Homo sapiens) (P05177 whole entry, looked up): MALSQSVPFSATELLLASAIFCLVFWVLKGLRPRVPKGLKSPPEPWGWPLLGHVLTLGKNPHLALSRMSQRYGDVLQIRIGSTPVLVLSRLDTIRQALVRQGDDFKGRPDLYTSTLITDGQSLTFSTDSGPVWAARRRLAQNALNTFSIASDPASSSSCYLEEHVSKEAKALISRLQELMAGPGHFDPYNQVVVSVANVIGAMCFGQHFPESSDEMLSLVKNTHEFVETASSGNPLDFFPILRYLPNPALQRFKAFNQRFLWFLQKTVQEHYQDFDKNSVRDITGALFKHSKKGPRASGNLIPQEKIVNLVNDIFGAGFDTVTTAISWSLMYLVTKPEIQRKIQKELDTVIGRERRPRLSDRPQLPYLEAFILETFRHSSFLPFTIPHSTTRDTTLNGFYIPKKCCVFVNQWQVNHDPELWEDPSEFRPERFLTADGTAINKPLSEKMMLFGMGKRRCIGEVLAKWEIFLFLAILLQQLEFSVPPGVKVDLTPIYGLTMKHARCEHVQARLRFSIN
How it was run: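 Luminescent readout of luciferin formed from Luciferin-ME by human CYP1A2; data normalized against complete inhibition by 57 uM furafylline. Enzyme 20nM, substrate 100uM at Km, 100mM KPO4 buffer, 60 min reaction at room temperature.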

[3] = NFAT Signaling Pathway (AID 444; active means well fitted curve in either direction with a large enough effect, not every such curve was filed as active;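 further: carbachol stimulus at about its EC50 of 1 µM final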); settings: Jurkat NFAT-bla M1, carbachol, beta-lactamase ratio, 5 h; at 7.69 µM (top of the series) unless noted
How it was run: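 Read-out: CCF4 FRET ratio (460 nm/530 nm) after 1 h RT dye loading, used for %activity and AC50 from titration series. Cells: Jurkat NFAT-β-lactamase/M1 line, treated with compound plus 1 uM carbachol for 5 h, 37 °C.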

[4] = Stat Signaling Pathway (AID 446; active means well fitted curve in either direction with a large enough effect, not every such curve was filed as active;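 further: ME-180 cervical cancer cells given 40 pM IL-6 alongside compound; SIE-controlled beta-lactamase reporter measured as 460/530 nm FRET emission ratio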); settings: ME-180 SIE beta-lactamase reporter, IL-6 stimulated, 5 h; at 7.69 µM (top of the series) unless noted
How it was run: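 ME-180 cells carrying a SIE-driven beta-lactamase reporter are stimulated with 40 pM IL-6 for 5 h at 37C in the presence of compound. The 460/530 nm FRET substrate ratio is read after 2.5 h at RT. Data are normalised to 300 pM IL-6 and to 125 nM JAK inhibitor controls.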

[5] = target: Glucocorticoid receptor (Homo sapiens) (UniProt P04150); assay: GR-GFP Redistribution (AID 450;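 active means compounds whose dose series gives a full or clear partial fitted curve of increased nuclear translocation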; further: potency means the concentration at half of the fitted maximal effect); settings: U2OS GR-GFP nuclear translocation, laser cytometry, 2 h
Sequence of Glucocorticoid receptor (Homo sapiens) (P04150 whole entry, looked up, the tested form may be a part): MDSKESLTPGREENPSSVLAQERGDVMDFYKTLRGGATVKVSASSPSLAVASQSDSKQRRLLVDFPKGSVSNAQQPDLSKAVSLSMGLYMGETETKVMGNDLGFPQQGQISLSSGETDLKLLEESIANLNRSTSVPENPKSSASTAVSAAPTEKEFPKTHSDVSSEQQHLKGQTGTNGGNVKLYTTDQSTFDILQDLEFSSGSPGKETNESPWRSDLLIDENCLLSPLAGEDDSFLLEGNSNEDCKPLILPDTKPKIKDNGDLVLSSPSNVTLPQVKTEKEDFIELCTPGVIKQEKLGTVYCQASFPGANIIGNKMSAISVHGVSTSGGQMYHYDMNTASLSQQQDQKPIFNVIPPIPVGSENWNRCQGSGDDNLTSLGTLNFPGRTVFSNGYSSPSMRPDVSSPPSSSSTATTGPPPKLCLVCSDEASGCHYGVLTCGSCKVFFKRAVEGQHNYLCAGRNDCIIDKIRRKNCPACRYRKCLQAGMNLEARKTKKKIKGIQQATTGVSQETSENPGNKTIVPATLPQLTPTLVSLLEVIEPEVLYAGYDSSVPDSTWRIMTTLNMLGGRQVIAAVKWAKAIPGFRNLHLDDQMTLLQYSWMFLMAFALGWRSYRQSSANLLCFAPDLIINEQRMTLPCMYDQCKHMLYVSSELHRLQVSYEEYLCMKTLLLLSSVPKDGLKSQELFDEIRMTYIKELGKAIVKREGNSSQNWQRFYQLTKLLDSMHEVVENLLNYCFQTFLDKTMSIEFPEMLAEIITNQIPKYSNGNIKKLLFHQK

[6] = target: 3',5'-cyclic-AMP phosphodiesterase 4B (Homo sapiens) (UniProt Q07343); assay: qHTS Assay for Inhibitors of PDE-IV (AID 607; active means well fitted activation curve with a large enough effect in the main read-out, with a control signal flat, not every such curve was filed as active)
Sequence of 3',5'-cyclic-AMP phosphodiesterase 4B (Homo sapiens) (Q07343 whole entry, looked up): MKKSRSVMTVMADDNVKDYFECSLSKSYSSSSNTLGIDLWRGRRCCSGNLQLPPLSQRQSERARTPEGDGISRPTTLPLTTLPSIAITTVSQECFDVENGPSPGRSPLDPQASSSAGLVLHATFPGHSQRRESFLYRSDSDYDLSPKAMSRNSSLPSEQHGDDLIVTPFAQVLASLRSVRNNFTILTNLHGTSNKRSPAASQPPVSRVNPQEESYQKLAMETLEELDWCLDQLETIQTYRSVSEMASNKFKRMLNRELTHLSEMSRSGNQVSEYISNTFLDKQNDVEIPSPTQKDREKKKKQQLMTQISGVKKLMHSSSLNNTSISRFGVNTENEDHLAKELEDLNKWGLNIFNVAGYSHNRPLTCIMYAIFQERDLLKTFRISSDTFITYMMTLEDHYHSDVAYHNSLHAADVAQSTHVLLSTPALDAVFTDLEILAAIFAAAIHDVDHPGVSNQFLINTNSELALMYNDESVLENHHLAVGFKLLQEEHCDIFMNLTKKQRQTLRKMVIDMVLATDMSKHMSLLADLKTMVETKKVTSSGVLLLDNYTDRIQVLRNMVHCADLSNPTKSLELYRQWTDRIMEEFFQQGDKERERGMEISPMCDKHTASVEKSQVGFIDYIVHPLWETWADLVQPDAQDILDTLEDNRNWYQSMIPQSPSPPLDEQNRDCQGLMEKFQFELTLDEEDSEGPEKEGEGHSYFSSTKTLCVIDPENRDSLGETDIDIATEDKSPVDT
How it was run: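 HEK293 ACTOne cells with CNG channel (1000/well), endogenous PDE4; membrane potential dye, compounds up to 22.9 uM final. Fluorescence Ex 535/Em 590; RO 20-1724 (100 uM final) as reference.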

[7] = target: Guanine nucleotide-binding protein G(i) subunit alpha-1 (Homo sapiens) (UniProt P63096); assay: qHTS Assay for Inhibitors of RGS12 GoLoco Motif Activity (Green Fluorophore) (AID 879);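 further: negative values mean loss of peptide binding seen as reduced polarization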
Sequence of Guanine nucleotide-binding protein G(i) subunit alpha-1 (Homo sapiens) (P63096 whole entry, looked up): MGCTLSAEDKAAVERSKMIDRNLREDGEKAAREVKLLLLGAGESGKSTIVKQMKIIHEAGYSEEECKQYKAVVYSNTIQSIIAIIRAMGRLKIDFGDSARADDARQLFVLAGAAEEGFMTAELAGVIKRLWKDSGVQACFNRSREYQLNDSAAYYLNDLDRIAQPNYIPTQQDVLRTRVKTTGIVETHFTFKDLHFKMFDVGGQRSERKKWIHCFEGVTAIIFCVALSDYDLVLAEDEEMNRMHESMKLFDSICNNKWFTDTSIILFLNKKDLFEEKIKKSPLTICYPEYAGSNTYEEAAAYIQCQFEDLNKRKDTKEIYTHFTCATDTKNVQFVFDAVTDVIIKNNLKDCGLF
How it was run: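 Fluorescence polarization assay: 50 nM Gαi1 with 10 nM FITC-labeled RGS12 GoLoco peptide in 10 mM Tris pH 7.5, 150 mM NaCl, 0.1 mM GDP, 0.05% NP40, 10 min at room temperature with compound.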

[8] = qHTS Assay for Identification of Small Molecule Agonists for Thrombopoietin (TPO) Signaling Pathway (AID 917)
How it was run: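 IL-3-dependent murine pro-B Ba/F3 cells, stably transfected with human TPO receptor and GpIIb-promoter luciferase, are incubated 24 hrs at 37 C with test compound and 26 pM TPO; luciferase signal is read after 10 min at room temperature.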

[9] = target: Muscarinic acetylcholine receptor M1 (Rattus norvegicus) (UniProt P08482); assay: qHTS Assay for Antagonists of Acetylcholine Muscarinic M1 Receptor: Kinetic Measurement of Intracellular Calcium Response (AID 943);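 further: Fluo-4 calcium signal as peak divided by basal fluorescence over 4 min; nearly all actives have a fitted effect of over 75% in size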
Sequence of Muscarinic acetylcholine receptor M1 (Rattus norvegicus) (P08482 whole entry, looked up): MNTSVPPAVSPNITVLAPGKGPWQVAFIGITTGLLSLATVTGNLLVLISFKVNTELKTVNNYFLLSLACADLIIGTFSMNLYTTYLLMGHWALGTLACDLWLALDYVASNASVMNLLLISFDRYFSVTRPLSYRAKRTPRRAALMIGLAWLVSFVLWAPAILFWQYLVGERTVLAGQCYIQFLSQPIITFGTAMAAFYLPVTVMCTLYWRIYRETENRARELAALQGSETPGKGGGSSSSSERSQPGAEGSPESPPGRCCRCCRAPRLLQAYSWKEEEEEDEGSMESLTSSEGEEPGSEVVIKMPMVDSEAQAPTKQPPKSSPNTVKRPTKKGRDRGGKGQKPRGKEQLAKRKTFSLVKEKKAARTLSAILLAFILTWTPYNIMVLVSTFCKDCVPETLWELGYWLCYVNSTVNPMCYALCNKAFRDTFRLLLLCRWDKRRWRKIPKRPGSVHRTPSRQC
How it was run: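 Rat M1-CHO cells, 2000/well, overnight → Fluo-4 no-wash dye with probenecid, 1 h 37C → compound 10 min, room temp → basal read 6 s → carbachol EC80 (100 nM) → 4 min kinetic read; peak/basal.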

[10] = target: Muscarinic acetylcholine receptor M1 (Rattus norvegicus) (UniProt P08482); assay: qHTS Assay for Antagonists of Acetylcholine Muscarinic M1 Receptor: Measurement of IP-One Response (AID 944); further: nearly all actives have a fitted effect of over 75% in size
How it was run: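 M1-CHO (rat), 2000 cells/well, overnight recovery; cpd 10 min; carbachol EC80 (200 nM), 30 min, HEPES buffer + 50 mM LiCl pH 7.4; IP-One HTRF, Ex 337, Em 620/665 nm.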

[11] = target: Pyruvate kinase (Leishmania mexicana) (UniProt Q27686); assay: qHTS Validation Assay for Inhibitors of Leishmania Mexicana Pyruvate Kinase (AID 945)
How it was run: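 The enzyme is a highly purified E451W mutant of LmPYK used at 0.2 nM. It converts 0.5 mM PEP and 0.1 mM ADP over 1 h at room temperature; product ATP is quantified by luciferase luminescence relative to DMSO controls.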

[12] = target: Pyruvate kinase PKM (Homo sapiens) (UniProt P14618); assay: qHTS Assay for Activators of Human Muscle Pyruvate Kinase (AID 954; active means well fitted curve in the direction sought with a large enough effect, not every such curve was filed as active)
Sequence of Pyruvate kinase PKM (Homo sapiens) (P14618 whole entry, looked up): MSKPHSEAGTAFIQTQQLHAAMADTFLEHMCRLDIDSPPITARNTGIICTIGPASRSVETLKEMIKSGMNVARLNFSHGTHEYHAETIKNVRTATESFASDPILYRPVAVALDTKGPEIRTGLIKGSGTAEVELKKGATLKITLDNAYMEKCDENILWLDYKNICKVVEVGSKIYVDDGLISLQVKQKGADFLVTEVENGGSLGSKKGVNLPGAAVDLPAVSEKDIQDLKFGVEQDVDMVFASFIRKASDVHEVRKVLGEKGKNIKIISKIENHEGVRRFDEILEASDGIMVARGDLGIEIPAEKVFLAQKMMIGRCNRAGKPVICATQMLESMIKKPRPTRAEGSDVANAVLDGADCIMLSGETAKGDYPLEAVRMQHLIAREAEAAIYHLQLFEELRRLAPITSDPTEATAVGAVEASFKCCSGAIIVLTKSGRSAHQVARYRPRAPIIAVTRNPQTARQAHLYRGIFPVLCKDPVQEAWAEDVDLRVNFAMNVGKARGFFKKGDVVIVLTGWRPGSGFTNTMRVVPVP
How it was run: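 Purified human PKM2 (0.1 nM) with 0.5 mM PEP (Km) and 0.1 mM ADP in 50 mM imidazole pH 7.2, KCl, MgCl2, 1 h at room temperature; ATP formed read by coupled luciferase luminescence. Normalized to no-enzyme/110 uM thiadiazolimine inhibition; 0.3 nM enzyme column for activation.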

[13] = target: Alpha-galactosidase A (Homo sapiens) (UniProt P06280); assay: Counterscreen for Glucocerebrosidase Inhibitors: qHTS Assay for Human alpha-Galactosidase at pH 4.5 (AID 992)
How it was run: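 Human enzyme (2 nM) with 80 uM 4-methylumbelliferyl alpha-D-galactopyranoside in 50 mM citric acid, 0.005% Tween-20, pH 4.5, 20 min at room temperature. Compounds 0.7 nM–77 uM; fluorescence Ex 365/Em 440 after pH 10 stop; AC50 from Hill fits.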

[14] = target: alpha-glucosidase (Oryza sativa, rice) (UniProt Q653V4); assay: Counterscreen for Glucocerebrosidase Inhibitors: qHTS Assay for Rice alpha-Glucosidase at pH 5.0 (AID 997)
How it was run: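 Rice alpha-glucosidase (4 nM final) with 400 uM 4-methylumbelliferyl-alpha-D-glucopyranoside in citrate buffer pH 5.0, 20 min at room temperature, stopped at pH 10; fluorescence 365/440 nm, compounds 0.7 nM–77 uM, AC50 from Hill fits.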

[15] = target: Glucocorticoid receptor (Homo sapiens) (UniProt P04150); assay: GR-EFC Redistribution (AID 451; calls by dose curve; further: potency means the concentration at half of the fitted maximal effect); settings: CHO-K1 GR-EFC translocation, beta-gal luminescence, 2 h
How it was run: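 Translocation of GR-ED fusion to nuclear EA restores b-gal, read by luminescence after 1 h room-temperature detection. Engineered CHO-K1 biosensor cells, 1,000/well, exposed 2 h at 37 C to titrations up to 46 uM final.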

[16] = target: Cytochrome P450 2C9 (Homo sapiens) (UniProt P11712); assay: qHTS Assay for Inhibitors and Substrates of Cytochrome P450 2C9 (AID 883); further: nearly all actives have a fitted effect of over 60% in size
Sequence of Cytochrome P450 2C9 (Homo sapiens) (P11712 whole entry, looked up): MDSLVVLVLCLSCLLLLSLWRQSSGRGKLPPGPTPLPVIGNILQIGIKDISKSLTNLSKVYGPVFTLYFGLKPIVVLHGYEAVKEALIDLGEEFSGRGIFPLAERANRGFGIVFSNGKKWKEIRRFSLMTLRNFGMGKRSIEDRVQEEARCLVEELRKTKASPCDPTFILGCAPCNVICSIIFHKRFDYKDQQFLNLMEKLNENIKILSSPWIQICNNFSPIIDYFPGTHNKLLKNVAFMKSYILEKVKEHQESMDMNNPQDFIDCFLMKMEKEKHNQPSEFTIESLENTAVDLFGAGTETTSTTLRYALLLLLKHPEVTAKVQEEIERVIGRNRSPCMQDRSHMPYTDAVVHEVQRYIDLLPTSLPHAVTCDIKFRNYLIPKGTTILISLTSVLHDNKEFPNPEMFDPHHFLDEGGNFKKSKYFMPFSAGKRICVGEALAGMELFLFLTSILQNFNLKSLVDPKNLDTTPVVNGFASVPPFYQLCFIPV
How it was run: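 Turnover of Luciferin-H (100uM, KM) by 10nM human CYP2C9 was measured over 60 min at 37C with NADPH regeneration; inhibitors and some substrates reduce luminescence. Data normalized to sulphaphenazole 57uM.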

[17] = target: Cytochrome P450 2C19 (Homo sapiens) (UniProt P33261); assay: qHTS Assay for Inhibitors and Substrates of Cytochrome P450 2C19 (AID 899); further: nearly all actives have a fitted effect of over 60% in size
Sequence of Cytochrome P450 2C19 (Homo sapiens) (P33261 whole entry, looked up): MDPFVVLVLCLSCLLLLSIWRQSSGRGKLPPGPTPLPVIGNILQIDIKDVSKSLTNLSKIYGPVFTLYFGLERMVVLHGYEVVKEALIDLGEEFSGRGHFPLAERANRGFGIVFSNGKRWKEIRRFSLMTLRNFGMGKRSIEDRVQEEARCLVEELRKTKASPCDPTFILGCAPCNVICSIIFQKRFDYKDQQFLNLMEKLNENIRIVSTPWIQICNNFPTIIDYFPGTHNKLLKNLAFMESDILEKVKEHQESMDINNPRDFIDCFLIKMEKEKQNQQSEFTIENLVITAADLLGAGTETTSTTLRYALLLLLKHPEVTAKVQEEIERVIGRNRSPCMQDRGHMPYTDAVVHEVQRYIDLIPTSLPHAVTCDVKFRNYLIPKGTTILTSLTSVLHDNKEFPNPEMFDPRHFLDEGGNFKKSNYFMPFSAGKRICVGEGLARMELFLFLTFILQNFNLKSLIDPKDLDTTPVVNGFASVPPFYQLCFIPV
How it was run: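 Reactions contain 5nM enzyme, 10uM Luciferin-H EGE (KM) and 50mM KPO4; compound preincubates 10 min at 37C, NADPH regeneration starts turnover for 60 min. Luminescence after detection reagent gives activity.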

[18] = target: Cytochrome P450 2D6 (Homo sapiens) (UniProt P10635); assay: qHTS Assay for Inhibitors and Substrates of Cytochrome P450 2D6 (AID 891);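 further: luciferin methyl ether substrate demethylated by CYP2D6 with NADPH regeneration; nearly all actives have a fitted effect of over 60% in size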
Sequence of Cytochrome P450 2D6 (Homo sapiens) (P10635 whole entry, looked up): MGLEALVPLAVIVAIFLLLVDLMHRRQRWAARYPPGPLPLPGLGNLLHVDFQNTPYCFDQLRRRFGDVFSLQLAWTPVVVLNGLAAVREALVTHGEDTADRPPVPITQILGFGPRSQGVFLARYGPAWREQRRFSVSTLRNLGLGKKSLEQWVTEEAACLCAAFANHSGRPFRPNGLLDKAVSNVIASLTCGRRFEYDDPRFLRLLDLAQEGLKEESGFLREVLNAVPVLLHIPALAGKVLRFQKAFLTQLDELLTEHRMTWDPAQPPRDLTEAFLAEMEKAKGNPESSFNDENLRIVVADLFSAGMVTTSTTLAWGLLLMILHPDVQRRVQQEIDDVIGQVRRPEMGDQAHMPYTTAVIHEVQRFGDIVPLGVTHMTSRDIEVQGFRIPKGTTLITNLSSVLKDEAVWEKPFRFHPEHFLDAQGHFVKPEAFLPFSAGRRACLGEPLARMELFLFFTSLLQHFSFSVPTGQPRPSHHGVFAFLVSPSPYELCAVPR
How it was run: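 Human CYP2D6 (5 nM) with 30 uM Luciferin-ME EGE (at Km) in 100 mM KPO4, compound preincubated 10 min, then NADPH regeneration system for 60 min at room temperature. Luciferin read by luminescence; normalized to 1.43 uM quinidine.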

[19] = target: Mitogen-activated protein kinase 10 (Mus musculus) (UniProt Q61831); assay: JNK3 AlphaScreen Assay (AID 530; active means well fitted curve in either direction with a large enough effect, not every such curve was filed as active;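 further: kinase came from lysate of stimulated human HepG2 cells; signal reports phosphorylation of biotinylated GST-cJun 1-79 at Ser73 with 10 µM ATP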)
How it was run: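 Compound titrations were preincubated 15 minutes at room temperature with substrate, antibody and pre-activated JNK3-containing HepG2 lysate. Reactions were started with 10 uM ATP and stopped with EDTA-containing bead buffer for AlphaScreen detection.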

C=C/C(C)=C/[C@]1(C)SC(=O)C(C)=C1O
activity change, negative = inhibition [1]: -3.15% [at 38 µM]
Potency [2]: inactive
activity change, negative = inhibition [3]: 11.1% [at 38 µM]
activity, negative = inhibition [4]: -7.1% [at 38 µM]
Potency [5]: > 46 µM
Potency [6]: inactive
outcome [7]: inactive
outcome [8]: inactive
Potency [9]: inactive
Potency [10]: inactive
outcome [11]: inactive
outcome [12]: inactive
outcome [13]: inactive
Potency [14]: inactive

CCCCCCCCCCCCC/C=C\[C@H](O)[C@H](N)CO
activity change, negative = inhibition [1]: 27.4% [at 38 µM]
Potency [2]: 31.6 µM (active)
activity change, negative = inhibition [3]: 1.11% [at 38 µM]
activity, negative = inhibition [4]: -6.68% [at 38 µM]
Potency [5]: > 46 µM
Potency [15]: > 46 µM
Potency [6]: inactive
Potency [16]: inactive
Potency [17]: inactive

OC[C@@H]1O[C@@H](n2cnc3c(N[C@@H]4C[C@@H]5CC[C@H]4C5)ncnc32)[C@@H](O)[C@H]1O
activity change, negative = inhibition [1]: -1.94% [at 38 µM]
Potency [2]: inactive
activity change, negative = inhibition [3]: 8.03% [at 38 µM]
activity, negative = inhibition [4]: 24.8% [at 38 µM]
Potency [5]: > 46 µM
Potency [15]: > 46 µM
Potency [6]: inactive
outcome [7]: inactive
outcome [8]: inactive
Potency [9]: inactive
Potency [10]: inactive
outcome [11]: inactive
outcome [12]: inactive
outcome [13]: inactive
Potency [14]: inactive

O=C(O)[C@H]1C[C@H](C(=O)O)N1
activity change, negative = inhibition [1]: -0.354% [at 38 µM] and 2.92% [at 38 µM]
Potency [2]: inactive
activity change, negative = inhibition [3]: 3.19% [at 38 µM] and 0.467% [at 38 µM]
activity, negative = inhibition [4]: -10.2% [at 38 µM]
Potency [5]: > 46 µM
Potency [15]: > 46 µM
Potency [6]: inactive
outcome [7]: inactive
Potency [16]: inactive
Potency [18]: inactive
Potency [17]: inactive
outcome [8]: inactive
Potency [9]: inactive
Potency [10]: inactive
outcome [11]: inactive
outcome [12]: inactive
outcome [13]: inactive
Potency [14]: inactive

N[C@@H](C(=O)O)[C@H](O)C(=O)O
activity change, negative = inhibition [1]: -4.8% [at 38 µM]
Potency [2]: inactive
activity change, negative = inhibition [3]: -3.19% [at 38 µM]
activity, negative = inhibition [4]: 8.48% [at 38 µM]
Potency [5]: > 46 µM
Potency [15]: > 46 µM
Potency [6]: inactive
Potency [16]: inactive
Potency [18]: inactive
Potency [17]: inactive

CC(=O)OCC(=O)[C@@]1(O)CC[C@@H]2[C@@H]3CCC4=CC(=O)CC[C@@]4(C)[C@H]3C(=O)C[C@]21C
activity change, negative = inhibition [1]: 4.78% [at 38 µM]
Potency [2]: inactive
activity change, negative = inhibition [3]: 5.8% [at 38 µM]
activity, negative = inhibition [4]: -12.6% [at 38 µM]
Potency [15]: > 46 µM
Potency [19]: inactive
Potency [6]: inactive
Potency [16]: inactive
Potency [18]: inactive
Potency [17]: inactive
